Results filed as inconclusive are left out. Calls of active or inactive are those of the source. Rule for the calls: active = hit-call score of the fitted dose curve at least 0.9, where 1 is the maximum; inconclusive = response in the unintended direction; inactive = score below 0.9.

The target in one experiment is bovine Estrogen Receptor (ER), ESR1 (gene 407238) (UniProt P49884). The experiment is described as follows: NVS_NR_bER: NovaScreen (NVS) Nuclear Receptor Binding Assay for bovine Estrogen Receptor (ER) (AID 2283345).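 Note: actives lower the bound radioligand count which means they displace the ER ligand.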 In outline: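 Cell-free radioligand binding with receptor from bovine uterine membranes, read by scintillation counting 18 h after dosing. Loss of specific binding was scored against DMSO; primary screen at 25 uM in duplicate, actives then run as concentration series.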
bovine Estrogen Receptor (ER), ESR1 (gene 407238), sequence (P49884 whole entry, looked up): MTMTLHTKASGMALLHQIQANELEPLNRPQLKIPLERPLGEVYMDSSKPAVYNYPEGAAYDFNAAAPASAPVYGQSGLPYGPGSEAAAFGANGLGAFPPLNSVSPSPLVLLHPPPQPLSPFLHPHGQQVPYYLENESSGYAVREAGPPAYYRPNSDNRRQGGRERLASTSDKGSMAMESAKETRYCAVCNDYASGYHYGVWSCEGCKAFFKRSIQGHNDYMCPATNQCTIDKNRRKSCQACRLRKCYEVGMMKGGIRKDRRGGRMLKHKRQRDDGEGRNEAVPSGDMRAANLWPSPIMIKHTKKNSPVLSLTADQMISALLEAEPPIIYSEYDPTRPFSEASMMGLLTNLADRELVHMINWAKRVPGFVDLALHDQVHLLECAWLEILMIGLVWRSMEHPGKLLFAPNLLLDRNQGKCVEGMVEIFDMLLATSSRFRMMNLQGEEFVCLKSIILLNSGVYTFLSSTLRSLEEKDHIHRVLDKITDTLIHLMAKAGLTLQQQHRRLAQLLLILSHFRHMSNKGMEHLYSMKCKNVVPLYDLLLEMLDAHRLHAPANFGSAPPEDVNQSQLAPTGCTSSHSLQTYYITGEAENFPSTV
`CNCCCC12CCC(c3ccccc31)c1ccccc12`: the compound was called inactive. What is called AC50 is the concentration at which the activity in the assay is half-maximal. With `Cc1cc(C2(c3cc(C)c(O)cc3C)OS(=O)(=O)c3ccccc32)c(C)cc1O`, the concentration at half-maximal activity (AC50) was 10.6 µM (active).

Consider `CCCCCCCCC=O`, for which the result was inactive. In the case of `CC(C)c1cccc(O)c1`, the result was inactive. As for `c1cc(C(c2ccc(OCC3CO3)cc2)c2ccc(OCC3CO3)cc2)ccc1OCC1CO1` (stereo not given), the outcome was inactive. The same measure, in the same setting: under `CCCCCCCCCC=O` stands “inactive”; under `CC(C)C(C)(C)C(C)(C)C(C)(C)S`, “inactive”. The same measure, in the same setting: under `CC(=O)[C@H]1CC[C@H]2[C@@H]3CC=C4C[C@@H](O)CC[C@]4(C)[C@H]3CC[C@]12C` stands “inactive”; under `NC(=O)Nc1ccc(Cl)cc1`, “inactive”; under `CC(C)(C)C(=O)c1ccccc1`, “inactive”. The same measure, in the same setting: then `O=C(O)CCSCCC(=O)O`, with “inactive”.

In another experiment the target is chimpanzee Androgen Receptor (AR), AR (gene 747460) (UniProt O97775). The experiment is described as follows: NVS_NR_cAR: NovaScreen (NVS) Nuclear Receptor Binding Assay for chimpanzee Androgen Receptor (AR) (AID 2283346).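 Note: a loss of bound radioligand signal versus DMSO counts as binding.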 In a few lines: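 Radioligand binding to chimpanzee AR expressed in Sf9/Sf21 cells, cell-free, measured 72 h after dosing by lysate-based scintillation counting. Loss of signal vs DMSO; initial duplicate screen at 25 uM, actives retested in concentration series.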
chimpanzee Androgen Receptor (AR), AR (gene 747460), sequence (O97775 whole entry, looked up): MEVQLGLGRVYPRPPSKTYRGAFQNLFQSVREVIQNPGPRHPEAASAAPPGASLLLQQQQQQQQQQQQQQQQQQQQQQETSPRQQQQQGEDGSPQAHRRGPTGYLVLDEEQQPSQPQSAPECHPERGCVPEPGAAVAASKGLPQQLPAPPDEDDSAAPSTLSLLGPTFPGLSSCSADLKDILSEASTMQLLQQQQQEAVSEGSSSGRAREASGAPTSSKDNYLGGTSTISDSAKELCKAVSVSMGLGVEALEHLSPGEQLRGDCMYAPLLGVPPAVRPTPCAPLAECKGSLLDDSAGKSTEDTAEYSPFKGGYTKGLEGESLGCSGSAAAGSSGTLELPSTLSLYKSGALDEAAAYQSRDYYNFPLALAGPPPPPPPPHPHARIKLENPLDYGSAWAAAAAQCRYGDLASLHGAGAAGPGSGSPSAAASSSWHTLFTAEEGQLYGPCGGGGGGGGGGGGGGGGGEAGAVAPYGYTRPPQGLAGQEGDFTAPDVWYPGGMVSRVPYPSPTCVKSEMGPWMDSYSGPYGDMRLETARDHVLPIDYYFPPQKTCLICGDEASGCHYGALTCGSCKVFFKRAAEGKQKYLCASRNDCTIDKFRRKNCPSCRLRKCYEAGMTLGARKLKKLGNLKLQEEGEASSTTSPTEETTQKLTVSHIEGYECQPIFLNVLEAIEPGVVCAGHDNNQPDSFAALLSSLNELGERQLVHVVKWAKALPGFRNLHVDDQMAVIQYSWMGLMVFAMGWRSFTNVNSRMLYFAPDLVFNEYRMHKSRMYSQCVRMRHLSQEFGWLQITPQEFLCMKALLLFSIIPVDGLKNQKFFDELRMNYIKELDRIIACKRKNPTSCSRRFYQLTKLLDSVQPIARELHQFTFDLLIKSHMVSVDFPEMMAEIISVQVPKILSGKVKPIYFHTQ
For the compound `Cc1ccc(C(C)C)cc1O`, the AC50 is 10.6 µM (active). With `O=C1C(c2[nH]c3ccc(S(=O)(=O)O)cc3c2O)=Nc2ccc(S(=O)(=O)O)cc21`, the compound was classed as inactive. Consider `O=c1[nH]nnc2ccccc12`, for which the call was inactive. For the compound `CCCCCCCCCCCCCCCC(=O)OC[C@H](O)[C@H]1OC(=O)C(O)=C1O`, the call was inactive. Still for that read-out and setting: then `CCN(CC)c1ccc(C(=C2C=CC(=[N+](CC)CC)C=C2)c2ccc(S(=O)(=O)O)cc2S(=O)(=O)[O-])cc1`, with “inactive”. Regarding `CC(C)=CCCC(C)=CCCC(C)=CCO`, the compound was called inactive. On to `O=C1OC2(c3cc(Br)c(O)c(Br)c3Oc3c2cc(Br)c(O)c3Br)c2c(Cl)c(Cl)c(Cl)c(Cl)c21`, for which the outcome was inactive. On to `CC(=O)O[C@]1(C(C)=O)CC[C@H]2[C@@H]3C[C@H](C)C4=CC(=O)CC[C@]4(C)[C@H]3CC[C@@]21C`, for which the concentration at half-maximal activity (AC50) was 0.422 µM (active). Regarding `C=CC(C)(O)CCC=C(C)CCC=C(C)C` (stereo not given), the compound was classed as inactive.
